Columns and labels:
Assay in all cases: PBM binding z-score (relative to random genomic background probes); higher = stronger binding; sequences stand for … in GC…GCGATTGACAGCGTAGAATGAAGG
[1] = system: RARb homodimer (NR concentration 270 nM)
Method in brief: (§1)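 Regression normalization was applied to scanned fluorescence from custom Agilent 4×180K protein-binding microarrays. Before scanning, arrays were incubated 1 h with ligand-free nuclear receptor dimers, and binding was detected with antibodies against each partner (one per run). Binding z-scores use the random background probes as reference.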

[2] = system: RARg:RXRa (NR concentration 270 nM, RXRa partner concentration 90 nM)
Method in brief: as §1

[3] = system: RARg homodimer (NR concentration 270 nM)
Method in brief: as §1

[4] = system: RXRa DBDmut IVT, anti-RXR (DBD mutation: RXRa K156A/R161A, NR concentration 90 nM)
Method in brief: as §1

[5] = system: RXRa homodimer (NR concentration 180 nM)
Method in brief: as §1

[6] = system: THRa:RXRa (NR concentration 90 nM, RXRa partner concentration 90 nM)
Method in brief: as §1

[7] = system: THRa homodimer (NR concentration 90 nM)
Method in brief: as §1

[8] = system: VDR homodimer (NR concentration 270 nM)
Method in brief: as §1

Sequence	PBM binding z-score [1]	PBM binding z-score [2]	PBM binding z-score [3]	PBM binding z-score [4]	PBM binding z-score [5]	PBM binding z-score [6]	PBM binding z-score [7]	PBM binding z-score [8]
CAGCCTGGGTCAGGGCCAGTATAGGAGGAACGTT	2.07	2.63	2.76	-1.29	1.51	1.09	-0.124	-0.545
TGAATGAGATTAAAGATCAGGGAACGTGGCGTCG	-0.824	-0.0861	0.247	-1.09	0.253	-0.316	-0.698	-0.27
GCTTGTAGATCAAGGTTTAGAAAGACTAAGCTAA	-0.764	-0.251	-0.299	-0.0471	-0.469	-0.36	-0.736	-0.186
GATACAGGGTCAGCTAGAGGCAAGAGTATGGAAA	2.77	4.72	4.64	0.963	4.52	2.8	0.438	0.394
CCTCGGAGGACAGAAGGCCAGAGCTGTCCGCTTT	0.275	-0.112	0.0875	-0.346	-0.765	0.0492	-0.927	-0.212
TCATATATGTAATACAGGTGAAAGTCGGCATCTA	0.413	0.595	0.586	1.59	1.13	0.578	0.0633	0.192
TATACAGGGTCAAAGGCCAGAGGACGAATGTCGA	3.52	5.92	5.44	2.95	7.17	3.5	0.968	2.9
CGAACTAGGTCAGAACAGGACAGTGAAGGATGAT	1.92	2.45	3.34	0.418	1.23	3.41	0.173	-0.0967
ATACCAAGGTGATCGTGAGGTCGTTGATACTAAC	1.73	2.06	1.03	0.728	1.38	3.4	2.63	2.83
TCTATTAGTTGATTAGGGCAACAGAAACAGCGGA	0.664	0.691	0.686	0.926	0.691	0.607	0.289	0.253
GTACCAAGGTGAATAGGTCGTTGAAGAGTAGGCG	2.13	2.81	1.45	-0.183	1.9	1.91	0.593	0.198
GATACAGGGTCAGCAAGAGGCCAGAGTATGGAAA	3.45	6.61	4.76	1.16	4.52	3.21	0.361	0.548
GGAACGAGGGCAAGTTCATAGCAGAGTTTGATGG	2.84	2.99	3.16	3.64	2.16	2.35	0.375	5.08
CGAACTAGGTCAAGGGCAGTGAATCTCCGCACGC	3.25	3.74	4.64	1.59	2.35	2.98	0.986	0.718
TCTTGTAGATCAAAGGTTAAGTAAGCCGAAGCCT	1.76	2.18	1.14	0.911	3.27	1.92	-0.293	-0.446
TCGTGTAGATCAATAGAGGTTAAGAAAGTGCGCT	1.47	0.551	0.428	0.621	1.23	2.09	-0.291	0.428
ACTAGCAGGCCAAGTTTGGGTCACTCATACAAAG	2.32	2.26	1.53	-0.0603	0.947	2.47	1.27	0.331
TCTTGTAGATCCGCAGGTTAAGAAAGCTGGCCAA	-0.00283	-0.252	-0.631	0.638	0.152	0.0319	-0.513	-0.38
CCTAGCAGGCCAATCTCGGTCACTCAAGGCTTGA	1.46	0.504	1.24	0.398	-0.123	1.92	-0.183	-0.29

Sequence	PBM binding z-score [1]	PBM binding z-score [2]	PBM binding z-score [3]	PBM binding z-score [4]	PBM binding z-score [5]	PBM binding z-score [6]	PBM binding z-score [7]	PBM binding z-score [8]
TCTGCTAGGTCAACGACGGTCAGCTAATCTGCTA	3.74	4.42	5.58	1.13	2.74	3.48	0.555	-0.198
CCGACTGGGGCAAGTTTACCATAACGCACAGCCA	0.697	0.446	0.667	0.533	0.261	-0.0579	-0.484	0.132
CGAACTAGGTCAAGGACAGTGAGTCTCCGCACGC	3	3.43	4.13	1.02	2.28	3.1	1.85	0.408
TCTAGTTGGTCACGAAGGTCACACACGACGGGTA	4.07	4.7	5.06	1.09	4.24	3.02	1.5	2.09
CAAACTAGGCCACAGAGGTCAAAGTCCGTGCGTA	4.87	5.71	4.91	2.16	6.16	3.95	1.62	4.03
TTACCAAGGTGAAACGTCGTTGATGCACGCCTTG	0.238	0.69	0.555	0.0137	1.01	1.59	0.421	-0.415
AGCTCTAGGTAAGACTCAGTTCAGTGAAGAACGC	0.218	-0.161	-0.269	0.149	-0.208	0.465	0.312	1.14
ATATGTAGGTTACATCCGGGTCACTCAGGCTATG	3.14	3.8	2.2	0.745	3.03	3.94	2.97	2.29
TCTGCTAGGTCAGTTGGTCAGCGAACGAGCTGCC	2.57	2.96	3.87	0.527	0.834	1.21	-0.151	-0.461
AGAACAAGGGCAATGAGTTGATAGCACGGGTGGC	0.907	1.1	1.4	1.14	0.654	0.418	-0.2	2.73
CCAGACAGGTGAAAGGTAACTCTGTCTGGTACGC	0.719	1.24	0.754	0.07	2.07	1.01	-0.229	0.0648
TTACCAAGGTGAAAGGTCGATGATGCACGCCTTG	2.3	3.83	2.15	-0.254	4.5	3.04	0.568	0.119
CCGACTGGGGCAGAAAGGGTACCATACCATCCGG	0.624	0.0836	0.273	-1.36	0.143	-0.36	-0.53	-0.349
CAAACTAGGTCAGAGAGGTCAAAGTCCGTGCGTA	5.19	6.39	6.79	2.74	7.07	4.43	2.45	6.12
GCTCGGAGGACAAGTTCAGAGCTTTGTCCGTAGA	1.38	0.89	1.25	1.73	0.198	1.27	-0.148	1.89
GGAACGAAGGCAAAGTTGATAGCATCTGTCGACG	-0.905	-0.275	-0.151	-0.157	-0.084	-0.716	-1.21	-1.02
TATACAGGGTCAAAGGCCAGATTACGAATGTCGA	3.49	5.72	4.99	3.29	6.99	3.6	0.972	2.54
ACTAGCACGCCAAGTTTGGGTCACTCAAACAAAG	1.5	0.693	0.804	-0.276	0.756	2.02	0.988	-0.0889
TATACAGGGTCAAAGGCCAGAGTACGAATGTCGA	3.67	5.46	5.12	3.02	6.7	3.76	0.87	3.4

Sequence	PBM binding z-score [1]	PBM binding z-score [2]	PBM binding z-score [3]	PBM binding z-score [4]	PBM binding z-score [5]	PBM binding z-score [6]	PBM binding z-score [7]	PBM binding z-score [8]
GCTAGTTGGTCACTAAAAGGTCACACACCGGTCG	5.51	5.78	5.45	0.465	5.16	3.61	1.7	2.13
ACTATTAGTTGAGACGAGGGCAACCGATAGGTTG	1.2	0.833	0.861	0.5	0.75	2.7	0.226	0.728
CGTCCAAGGTCAAAGGTCAGTGTAGAGATGACGG	5.37	8.64	8.04	3.99	10.1	4.77	2.77	3.86
AGAATGAGGTTACCAAAGATCAGGGACACGCTTG	1.72	2.29	1.89	1.2	2.64	3.33	2.17	0.768
ATCGAAAGGTCGTTAGGTGAGTATACAGAAAGGC	2.59	3.91	3.44	2.2	3.98	2.51	0.793	1.84
CTCGAAAGGCCGTGCTCAGGTGAGTATACCAAAC	0.384	0.136	0.46	0.0515	-0.297	1.61	0.381	-0.249
GTACCAAAGTGAATAGGTCGTTGATGAGTAGGCG	0.226	0.205	0.383	-0.282	0.584	-0.048	-0.733	-0.0624
CCTTACGGGTCACTAACAGGTTATAGCATTTGGA	3.17	5.31	4.12	2.03	4.25	2.98	0.367	1.29
CCTACTGGGCCACGAAAGGTCATTGATTCAGTGA	4.53	4.73	4.37	0.61	5.18	3.67	0.798	2.59
TAGCCTAGGTAATTGGGCCAGTATAGTACGCATC	-0.403	-0.17	-0.133	-1.07	-0.301	-0.106	-0.68	-0.642
CATACAGGGTTAGCTAGGCCAGAGTAGGGACGGC	0.276	0.782	0.633	-0.487	0.914	0.66	-0.483	-0.636
TCTGCTAGGTCAGTTGGTGAGCTAACGAGCTGCC	1.93	2.27	3.76	0.367	0.541	1.04	-0.41	-0.739
TGTCAAAGTACAAAGGTAACGTAAGTATCCACAC	1.01	1.41	1.32	0.417	0.984	1.33	-0.416	0.229
CTACCATGGTGAACAAGGTCGTTGATTACTATTC	1.04	0.598	0.184	0.982	0.913	1.99	1.1	1.41
ATCTCTAGGTTACAAGTTCAGTGAAAGAGAGGAC	2.77	2.81	2.37	1.65	1.76	2.02	1.48	2.9
CACCCTAGGTCAGGGCCAGTATAGGAGGAACGTT	2.67	3.33	3.69	-0.329	1.99	2.23	0.911	-0.219
AATAGAGGGTCATCGTAGGCCAGAGTACGCACAG	3.48	5.35	5.12	2.46	5.77	4.26	0.0486	2.55
CGTCCAAGGTCAATGCCAGGTCAGTGAAAGCATT	4.92	7.69	6.75	3.86	5.27	4.71	3.6	3.03
